The list is not random: actives were taken first. Their share in the collection is about 2.5%.
CCT chaperon mod: High-Throughput Screening for Modulators of Cytosolic Chaperonin Activity | purified chaperonin ATPase assay, HTRF ADP detection, 30 min | activity change, % (test concentration not listed), hits read low | 360,000 compounds, 0.3% hits | AID 651819, 2012; in the data active = activity change below about -30%; note: % is set by controls: 0 for no effect and ±100 for the full control effect
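Nucleotide hydrolysis assay: TRiC at 20–40 nM final (set by batch activity) with 10 uM ATP, 30 min at 37 °C, in presence of 76 uM compound. Detection by competitive ADP HTRF, 30 min ambient.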
aSyn yeast inh: qHTS of alpha-syn Inhibitors | Yeast expressing alpha-synuclein, growth rescue, BacTiter-Glo, 24 h | 370,000 compounds, 0.14% hits | Potency, µM (series often up to 46.1 µM), without a hit: at the top dose growth rescue (activation), most hits filed as activators; note: potency is the fitted concentration of half-maximal effect; % of control where 0% means no effect; nearly all actives have a fitted effect of over 65% in size
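Galactose-induced alpha-syn yeast (OD600=0.02, raffinose-pregrown) + pinned cpd, 24 hr, 30 deg C; growth by BacTiter-Glo luminescence. Growth restoration scores as activation.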
TDP-43 yeast inh: qHTS of TDP-43 Inhibitors; TDP-43 expressing yeast growth rescue, BacTiter-Glo, 24 h; Potency, µM (doses to about 46.1 µM), inactives show at the highest dose growth rescue (activation), hits mostly activators; 410,000 compounds, 1.8% hits; note: potency is the fitted concentration of half-maximal effect; % of control where 0% means no effect; nearly all actives have a fitted effect of over 50% in size
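Galactose-induced TDP-43 yeast, OD600=0.02, compound pinned; 24 hr, 30 deg C; BacTiter-Glo luminescence for growth. Inhibitors of TDP-43 toxicity read as activators.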
Mito fusion yeast: qHTS Assay for Small Molecule Inhibitors of Mitochondrial Division or Activators of Mitochondrial Fusion; S. cerevisiae fusion-defective mutant growth rescue, CellTiterGlo 48 h; Potency, µM (series often up to 46.1 µM), for the others: at the highest dose growth rescue (activation), actives largely listed as activators; 320,000 compounds, 0.23% hits; AID 485298, 2010; note: potency is the fitted concentration of half-maximal effect; % of control where 0% means no effect; nearly all actives have a fitted effect of over 45% in size
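Luminescent cell viability in 1536-well qHTS format served as the measure of rescued growth in ts fusion-mutant S. cerevisiae cultured on non-fermentable YPEG for 48 hours at 37C.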
Akt phos inh: HTS Assay for Inhibitors of Akt Phophorylation: Primary Screen; Neuro2A IGF-stimulated pAkt S473 HTRF, 20 min; active compounds read low; activity change, % for hits at 50 µM; 360,000 compounds, 0.32% hits; AID 651550, 2012; in the data active = activity change below about -80%; inconclusive = mostly about -51% to -80%; note: % is set by controls: 0 for no effect and ±100 for the full control effect
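Neuro2A cells (4,500/well, DMEM with 0.5% FBS) were treated with compound at a single 50 µM final concentration, stimulated with 6 nM IGF for 20 min at 37 °C, and lysed. Phospho-Akt Ser473 was read by HTRF as 665/615 ratio ×10^4.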
Anesthetic bind: qHTS Assay for Identification of Novel General Anesthetics. 350,000 compounds, 0.074% hits. AID 485281, 2010. apoferritin/1-aminoanthracene competitive binding, fluorescence. Ferritin light chain (Equus caballus), P02791. Potency, µM (top dose mostly 77.5 µM), for the others: at the highest dose activity change, negative = displacement, hits mostly inhibitors; note: potency is the fitted concentration of half-maximal effect; % is set by controls: 0 for no effect and ±100 for the full control effect; nearly all actives have a fitted effect of over 20% in size
Target sequence (P02791 2-175 limits assumed): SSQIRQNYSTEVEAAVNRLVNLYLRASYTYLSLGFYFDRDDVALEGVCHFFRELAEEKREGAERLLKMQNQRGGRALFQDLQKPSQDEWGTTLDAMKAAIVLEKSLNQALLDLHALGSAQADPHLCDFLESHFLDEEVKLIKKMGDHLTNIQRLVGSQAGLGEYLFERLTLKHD
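Horse-spleen apoferritin (10 uM) was mixed with 50% saturated 1-aminoanthracene in PBS, exposed to compounds for 10 min at room temperature, and read for fluorescence (ex 380 nm, em 535 nm). Competitive displacement was fitted with a four-parameter Hill equation.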
Active calls of the source: *; i = inactive; ? = inconclusive; / = no result given; ! = not confirmed by another sample; [ ] = another dose, or the depositor's remark. Unless noted, calls come from the whole dose curve; as a rule, active = well fitted curve in the direction sought with a large enough effect; inconclusive = small, poorly fitted or top-dose-only effect, or another doubt; inactive = no such curve, though single readings can be large; an effect the other way counts as inactive or inconclusive.

SMILES	CCT chaperon mod	aSyn yeast inh	TDP-43 yeast inh	Mito fusion yeast	Akt phos inh	Anesthetic bind
CCOC(=O)c1c(/C=N/Nc2ccccc2)c2sc(C)cc2n1C	/	/	/	8.4%	/	/
COc1ccc(C(=O)c2ccc(Cl)cc2)cc1	0.2	-13.3%	-8.6%	0.8%	i	-11.0%
Cc1cc2ncn(-c3ncnc4scc(-c5ccccc5)c34)c2cc1C	-2.4	0.1%	8.91µM*	4.8%	i	?
O=C(COc1ccc2c(c1)CCC2)Nc1ccccn1	-0.8	-20.0%	-24.8%	-9.4%	i	/
COc1ccc(NC(=O)N[C@@H](CCSC)C(=O)O)cc1OC	-0.5	0.2%	4.9%	2.8%	i	-5.5%
COc1ccc(CNCc2cc3c(cc2[N+](=O)[O-])OCO3)cc1	-1.1	-3.3%	0.0%	-4.3%	i	-8.8%
CCC(=NCc1ccc(Cl)c(Cl)c1)c1nc(-c2ccco2)oc1O	-1.4	9.2%	14.1µM*	?	i	150.0%
Cc1ccc(C(=O)c2cc([N+](=O)[O-])ccc2N2CCOCC2)cc1	1.1	14.4%	35.5µM*	-2.8%	i	-4.2%
COc1ccc(OCC(O)CNc2ccc(Br)cc2)cc1 (stereo not drawn)	-1.6	21.5%	11.2µM*	6.7%	i	-5.8%
COc1ccc([C@H]2CC(=O)C=C(c3ccc4c(c3)OCO4)C2)cc1OC	-2.8	-0.7%	15.6%	17.8%	i	/
Cc1cccc(O)c1C	-2.8	-3.7%	-8.4%	/	i	/
CCC(=Nc1ccc(Cc2ccncc2)cc1)c1c(O)n(C)c(=O)n(C)c1=O	-0.1	-4.1%	-20.3%	3.2%	-120.7%*!	-19.6%
CC(=O)/C=C1\OCc2ccccc21	/	0.1%	8.0%	/	i	/
COc1ccc(-c2coc3c(C(=O)Nc4cccnc4)cccc23)c(C)c1	-1.8	-12.6%	17.8µM*	/	i	/
Cc1ccc2c(c1)cc1c(=O)n(CC(=O)N3CCCCC3)nc(C)n12	/	/	9.4%	/	/	-9.8%
O=[N+]([O-])/C=C/c1cn(Cc2ccc(Cl)cc2)c2ccccc12	0.3	0.7%	4.1%	16.1%	i	2.0%
Cc1cccc(N2CCN(C(=O)c3oc(=O)c4ccccc4c3-c3ccccc3)CC2C)c1 (stereo not drawn)	/	/	12.6µM*	/	/	-4.8%
Oc1c(C(Nc2nc3ccccc3s2)c2ccco2)ccc2cccnc12 (stereo not drawn)	-2.7	-13.7%	20µM*	4.9%	i	-22.1%
Cc1ccccc1Nc1cc(C(=O)NC2CCC(C)CC2)c2ccccc2n1 (stereo not drawn)	/	/	25.2%	/	/	12.9%
COc1ccc(-n2nc([N+](=O)[O-])c(=NCCCN3CCCC3=O)n2O)cc1	-1.3	-3.2%	-4.1%	9.0%	i	-11.6%
COc1ccc(-c2nc(C)c(CCNC(=O)c3cccs3)s2)cc1OC	/	-14.9%	22.4µM*	/	/	-6.4%
COc1cc(-c2cc3nc(NCCc4ccncc4)ccn3n2)cc(OC)c1OC	-2.3	-1.8%	20.0%	/	i	/
COc1ccc2cc3cc(C(=O)NCCN4CCc5ccccc5C4)oc3nc2c1	-1.4	25.1µM*	11.2µM*	-9.7%	i	4.2%
Cn1cnc([N+](=O)[O-])c1S(=O)(=O)c1cccc(Cl)c1	-2.4	3.9%	12.6µM*	-22.7%	i	-1.0%
Cc1ccc(C(=O)CCS(=O)(=O)c2ccc(Br)cc2)cc1	0.9	4.9%	-6.0%	-3.8%	i	-9.8%
SMILES	CCT chaperon mod	aSyn yeast inh	TDP-43 yeast inh	Mito fusion yeast	Akt phos inh	Anesthetic bind
O=C(Nc1ccc(Cl)c(C(F)(F)F)c1)C1Cc2c(-c3ccccc3)ccnc2O1 (stereo not drawn)	0.1	?	31.6µM*	/	i	/
COc1ccccc1OCC(=O)N1CCN(C(=O)COc2ccccc2OC)CC1	2.4	2.2%	-4.4%	4.2%	i	-3.0%
COc1cccc(C(=O)N(Cc2ccco2)c2ccccn2)c1	/	/	7.0%	/	/	5.5%
O=C(c1oc(=O)c2ccccc2c1-c1ccccc1)N1CCOCC1	-0.4	0.3%	-5.2%	0.8%	i	-11.2%
CC(=O)c1cccc(NC(=O)C2C3C=CC(C4CC34)C2C(=O)O)c1 (stereo not drawn)	-8.6	1.3%	22.4µM*	-1.9%	i	-12.7%
Cc1nc2c(-c3ccc(F)cc3)cnn2c(N)c1-c1ccccc1	-2.6	-15.6%	12.6µM*	-64.7%	i	34.4%
Cc1cccc(Nc2c3c(nc4nncn24)CCC3)c1	/	/	17.8µM*	/	/	0.7%
Cc1nc(-c2ccc(F)cc2)sc1CCNC(=O)c1cccs1	/	/	8.91µM*	/	/	45.0%
Cc1ccc(S(=O)(=O)NC(=O)NN2CC3CCCC3C2)cc1 (stereo not drawn)	-43.8*	3.0%	0.3%	-2.4%	i	-4.6%
CN(C)c1ccc(/C=C2\C=Cc3ccccc32)cc1[N+](=O)[O-]	/	4.5%	/	/	/	/
COc1ccc(CNC(=O)C[C@H]2C[C@H](C(=O)N3CCOCC3)[C@@]3(C)c4[nH]c5ccc(Cl)cc5c4CCN3C2=O)cc1OC	-1.2	6.1%	9.0%	/	i	/
O=C(CSc1nccn1Cc1ccc(F)cc1)Nc1nc2ccccc2s1	/	20µM*	?	/	/	109.3%

Screening data as filed in PubChem BioAssay.
